This note sets out measurements from PubChem BioAssay (NCI).

The panel holds about 83,000 compounds, 20% with a hit somewhere; the sample as a whole holds those more often.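 Single-dose data. Exposure time 48 hours. Values below 10 considered active.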 Unmarked numbers belong to inactive results. Calls of active or inactive are those of the source.

Among the test systems are MOLT-4 leukemia; SR leukemia; RPMI-8226 leukemia; OVCAR-8 ovarian; OVCAR-5 ovarian; OVCAR-4 ovarian; SK-OV-3 ovarian; IGROV1 ovarian; OVCAR-3 ovarian; HS 578T breast; NCI/ADR-RES ovarian; T-47D breast; BT-549 breast; MDA-MB-435 melanoma; SW-620 colon; MCF7 breast; HCT-116 colon; HCC-2998 colon; KM12 colon.
Holding throughout (assay): NCI-60 one-dose screen, 48 h (100 = growth as untreated, 0 = no growth, -100 = all killed)
Details in all cases: 10 µM unless noted

Consider `O=C(Nc1ccc(Cl)cc1)Nc1nccs1`, for which the growth in the assay on MOLT-4 leukemia was 20.6%; in the assay with SR leukemia, 27.3%; in the assay with RPMI-8226 leukemia, 5.61% (active); in the assay with OVCAR-8 ovarian, 24.9%; in the assay with OVCAR-5 ovarian, 67.4%; in the assay with OVCAR-4 ovarian, 81.1%. In addition, the growth with SK-OV-3 ovarian is 33.1%; in the assay with IGROV1 ovarian it was 33.6%; with OVCAR-3 ovarian it was -26.6% (active); in the assay on HS 578T breast, 49.9%; in the assay on NCI/ADR-RES ovarian, 8.57% (active); in the assay on T-47D breast, 40.1%. In addition, the growth is 44.1% in the assay with BT-549 breast; -49.4% (active) with MDA-MB-435 melanoma; 26.4% with SW-620 colon; 15.2% with MCF7 breast; 41.2% in the assay on HCT-116 colon; 69.5% in the assay on HCC-2998 colon. The growth with KM12 colon is 34.3%.
For `C=C1C[C@](OC)([C@H](O)C(=O)N[C@@H](OC)[C@@H]2C[C@@H](O)C(C)(C)[C@@H](C[C@@H](COC)OC)O2)O[C@H](C)[C@@H]1C`, the growth in the assay on MOLT-4 leukemia was -51.7% (active); with SR leukemia, -39.2% (active); in the assay with RPMI-8226 leukemia, -72.5% (active); in the assay with OVCAR-8 ovarian, -20.8% (active); in the assay on OVCAR-5 ovarian, -29.8% (active); in the assay on OVCAR-4 ovarian, -38.4% (active). The growth was -9.43% (active) in the assay on SK-OV-3 ovarian; -66.8% (active) in the assay with IGROV1 ovarian; -43.9% (active) in the assay on OVCAR-3 ovarian; -46.2% (active) with HS 578T breast; -42.3% (active) in the assay with NCI/ADR-RES ovarian; -7.29% (active) with T-47D breast. Further, the growth is -59.9% (active) in the assay with BT-549 breast; -83.3% (active) in the assay on MDA-MB-435 melanoma; -64.3% (active) with SW-620 colon; -52.6% (active) in the assay with MCF7 breast; -16.7% (active) with HCT-116 colon; -41.8% (active) in the assay on KM12 colon.
Regarding `CC(=O)O[C@H]1C(=O)[C@@]2(C)[C@H]([C@H](OC(=O)c3ccccc3)[C@]3(O)C[C@H](OC(=O)[C@H](OC(=O)OC[C@@H]4COC(C)(C)O4)[C@@H](NC(=O)c4ccccc4)c4ccccc4)C(C)=C1C3(C)C)[C@]1(OC(C)=O)CO[C@@H]1C[C@@H]2O`, the growth is 14.7% with MOLT-4 leukemia; 25.5% in the assay with SR leukemia; 5.35% (active) in the assay on RPMI-8226 leukemia; 16.5% with OVCAR-8 ovarian; 6.96% (active) in the assay with OVCAR-5 ovarian; 64.4% in the assay on OVCAR-4 ovarian. The growth is 12.9% in the assay with SK-OV-3 ovarian; 16.6% in the assay on IGROV1 ovarian; 8.13% (active) in the assay on OVCAR-3 ovarian; 2.33% (active) with HS 578T breast; 80.9% in the assay with NCI/ADR-RES ovarian; 25.5% in the assay with T-47D breast. Besides, the growth in the assay with BT-549 breast is 12.5%; in the assay with MDA-MB-435 melanoma it was -77.7% (active); in the assay on SW-620 colon, 26.5%; with HCT-116 colon, 5.09% (active); with HCC-2998 colon it was -4.98% (active); in the assay on KM12 colon, 10.7%.
`Cn1cc(-c2csc(-c3cn(CCCCN4CCCCC4)c4ccc(F)cc34)n2)c2cccnc21`: the growth with MOLT-4 leukemia was -62% (active); in the assay on SR leukemia, -44.9% (active); with RPMI-8226 leukemia, 1.18% (active); in the assay with OVCAR-8 ovarian, 91.8%; in the assay on OVCAR-5 ovarian it was 103%; in the assay on OVCAR-4 ovarian, 87%. Further, the growth in the assay with SK-OV-3 ovarian was 100%; in the assay on IGROV1 ovarian it was 71.7%; with OVCAR-3 ovarian, 87.7%; with HS 578T breast, 67.9%; with NCI/ADR-RES ovarian, 81.7%; in the assay with T-47D breast, 81.5%. The growth in the assay with BT-549 breast is 81.1%; in the assay on MDA-MB-435 melanoma, -91.1% (active); with SW-620 colon it was -69.9% (active); in the assay with HCT-116 colon it was 94.9%; in the assay with HCC-2998 colon, 96.5%; with KM12 colon, 82.5%.
As to `O=C(CCCC1CCCCC1)OCC(Cl)(Cl)Cl`, the growth with MOLT-4 leukemia is 107%; with SR leukemia it was 103%; in the assay with RPMI-8226 leukemia it was 95.7%; with OVCAR-8 ovarian it was 110%; in the assay with OVCAR-5 ovarian, 120%; with OVCAR-4 ovarian it was 105%. Also, the growth with SK-OV-3 ovarian was 101%; with IGROV1 ovarian it was 106%; with OVCAR-3 ovarian, 104%; with HS 578T breast, 103%; in the assay on NCI/ADR-RES ovarian it was 102%; with T-47D breast it was 101%. For the same compound, the growth was 117% with BT-549 breast; 111% in the assay on MDA-MB-435 melanoma; 107% in the assay on SW-620 colon; 103% with HCT-116 colon; 88.4% with HCC-2998 colon; 105% in the assay on KM12 colon.
Take `O=C(CC1(O)C(=O)Nc2ccc(Cl)cc21)c1ccc(C(=O)NCC2CCC3(CC2)OOC2(CCCCC2)OO3)cc1` (stereo not drawn): the growth in the assay on MOLT-4 leukemia is -39.9% (active); in the assay on SR leukemia it was -48.2% (active); with RPMI-8226 leukemia, -42.4% (active); in the assay on OVCAR-8 ovarian, 3.83% (active); with OVCAR-5 ovarian, 47.4%; with OVCAR-4 ovarian, 14.4%. For the same compound, the growth is 57.2% in the assay with SK-OV-3 ovarian; -18.6% (active) in the assay on IGROV1 ovarian; -76.8% (active) in the assay with OVCAR-3 ovarian; 16.1% with HS 578T breast; 58.3% in the assay on NCI/ADR-RES ovarian; -24.7% (active) in the assay with T-47D breast. Moreover, the growth in the assay with BT-549 breast was 48.8%; in the assay on MDA-MB-435 melanoma, 8.39% (active); with SW-620 colon, -49% (active); in the assay with MCF7 breast, 37.4%; in the assay with HCT-116 colon, 41.6%; in the assay on HCC-2998 colon, 83.6%. In addition, the growth in the assay with KM12 colon is 9.65% (active).
On to `CNC(=O)Oc1ccc2c(c1)OCO2`, for which the growth with MOLT-4 leukemia was 94.3%; in the assay with SR leukemia, 91.4%; in the assay with RPMI-8226 leukemia, 115%; in the assay on OVCAR-8 ovarian it was 101%; in the assay on OVCAR-5 ovarian, 106%; in the assay on OVCAR-4 ovarian, 116%. Further, the growth is 116% with SK-OV-3 ovarian; 104% with IGROV1 ovarian; 119% with OVCAR-3 ovarian; 109% with HS 578T breast; 109% in the assay on NCI/ADR-RES ovarian; 99.9% in the assay with T-47D breast. In addition, the growth is 97.1% in the assay on BT-549 breast; 103% with MDA-MB-435 melanoma; 107% with SW-620 colon; 95.7% in the assay with MCF7 breast; 111% in the assay on HCT-116 colon; 106% in the assay with HCC-2998 colon. The growth in the assay on KM12 colon is 101%.
With `COC(=O)[C@@H](C)C[C@H](Cc1cn(C)c2ccccc12)NC(=O)c1csc([C@@H](C[C@H](C(C)C)N(C)C(=O)[C@@H](NC(=O)[C@H]2CCCCN2C)C(C)C)OC(C)=O)n1`, the growth in the assay with MOLT-4 leukemia is 12.8%; in the assay with SR leukemia, 13.2%; in the assay on RPMI-8226 leukemia, 10.5%; in the assay on OVCAR-8 ovarian it was 30.1%; in the assay on OVCAR-5 ovarian, 48.7%; in the assay on OVCAR-4 ovarian, 50.5%. In addition, the growth with SK-OV-3 ovarian is 26.8%; in the assay on IGROV1 ovarian, 26.3%; in the assay on OVCAR-3 ovarian, -11% (active); in the assay with HS 578T breast it was 22.7%; in the assay with NCI/ADR-RES ovarian, 20.7%; in the assay on T-47D breast, 67.7%. For the same compound, the growth in the assay with BT-549 breast is -15.9% (active); with MDA-MB-435 melanoma, -41.5% (active); in the assay on SW-620 colon, 26.8%; in the assay on MCF7 breast, 17.8%; in the assay on HCT-116 colon, 6.08% (active); in the assay on HCC-2998 colon, 17.3%. Further, the growth in the assay with KM12 colon was 9.11% (active).
